Assays:
Test in all cases: DAPPL (digital affinity profiling via proximity ligation, sequencing); 10 mM Tris-HCl pH 7.5, 50 mM NaCl, 1 mM DTT, 4% glycerol, room temperature, 30 min; GST-TFs on glutathione beads, 16-mer random dsDNA library, 0.1% formaldehyde crosslink after washing; high values mean tight binding
[1] = biological target: T1, FLI1 (Homo sapiens, UniProt Q01543 1-452); conditions: protein: recombinant; tags: N-terminal GST; dsDNA, one strand shown
T1 sequence: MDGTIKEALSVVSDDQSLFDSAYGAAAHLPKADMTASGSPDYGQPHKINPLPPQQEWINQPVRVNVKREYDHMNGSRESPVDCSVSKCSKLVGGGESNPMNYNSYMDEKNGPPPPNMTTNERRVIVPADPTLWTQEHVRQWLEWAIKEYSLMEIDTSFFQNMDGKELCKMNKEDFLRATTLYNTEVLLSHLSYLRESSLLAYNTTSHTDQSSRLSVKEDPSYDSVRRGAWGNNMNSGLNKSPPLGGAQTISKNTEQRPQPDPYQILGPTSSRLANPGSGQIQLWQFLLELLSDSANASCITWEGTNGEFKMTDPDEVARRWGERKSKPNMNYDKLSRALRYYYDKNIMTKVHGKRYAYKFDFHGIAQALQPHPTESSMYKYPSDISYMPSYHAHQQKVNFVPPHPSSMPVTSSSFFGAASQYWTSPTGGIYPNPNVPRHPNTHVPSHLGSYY
How it was run: (§1)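 In yeast, human transcription factors were expressed with a GST fusion, then pulled down on glutathione beads and given DNA barcodes. Pooled with a tag-only sample, they were exposed to 200 nmole of a 16-mer random double-stranded DNA library (Tris/NaCl/DTT/glycerol buffer, room temperature, 30 min), washed, crosslinked with 0.1% formaldehyde, proximity-ligated using BsaI/T4 ligase for 1 h at 37 °C, PCR-amplified and read on an Illumina NextSeq500. Each hexamer's frequency of reads for a factor, divided by the matching frequency for the tag-only sample, gives the binding signal.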

[2] = biological target: T2, ELK1 (Homo sapiens, UniProt P19419 1-428); conditions: protein: recombinant; tags: N-terminal GST; dsDNA, one strand shown
T2 sequence: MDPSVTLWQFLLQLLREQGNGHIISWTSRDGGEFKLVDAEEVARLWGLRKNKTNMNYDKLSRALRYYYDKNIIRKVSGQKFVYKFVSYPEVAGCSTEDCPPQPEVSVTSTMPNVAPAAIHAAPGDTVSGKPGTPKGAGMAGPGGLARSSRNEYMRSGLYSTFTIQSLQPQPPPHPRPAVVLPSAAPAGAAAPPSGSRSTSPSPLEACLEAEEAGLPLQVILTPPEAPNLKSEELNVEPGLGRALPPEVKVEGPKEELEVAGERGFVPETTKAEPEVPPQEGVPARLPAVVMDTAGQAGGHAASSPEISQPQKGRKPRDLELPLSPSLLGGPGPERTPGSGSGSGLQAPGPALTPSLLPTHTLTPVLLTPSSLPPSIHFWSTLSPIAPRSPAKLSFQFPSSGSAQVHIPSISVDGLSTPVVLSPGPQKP
How it was run: as §1

[3] = biological target: T3, GABPA (Homo sapiens, UniProt Q06546 1-454); conditions: protein: recombinant; tags: N-terminal GST; dsDNA, one strand shown
T3 sequence: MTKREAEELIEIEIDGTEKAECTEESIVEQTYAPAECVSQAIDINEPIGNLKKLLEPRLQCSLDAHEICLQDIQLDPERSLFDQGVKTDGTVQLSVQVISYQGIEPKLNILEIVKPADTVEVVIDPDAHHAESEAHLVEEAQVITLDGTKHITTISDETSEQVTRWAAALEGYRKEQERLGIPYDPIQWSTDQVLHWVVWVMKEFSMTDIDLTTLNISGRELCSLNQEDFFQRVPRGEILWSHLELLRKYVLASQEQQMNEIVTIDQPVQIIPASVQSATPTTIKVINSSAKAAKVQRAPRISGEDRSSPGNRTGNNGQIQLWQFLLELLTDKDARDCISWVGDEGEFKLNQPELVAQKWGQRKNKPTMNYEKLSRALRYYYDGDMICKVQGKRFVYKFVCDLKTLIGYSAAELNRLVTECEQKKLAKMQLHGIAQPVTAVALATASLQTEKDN
How it was run: as §1

[4] = biological target: T4, ERG (Homo sapiens, UniProt P11308 1-479); conditions: protein: recombinant; tags: N-terminal GST; dsDNA, one strand shown
T4 sequence: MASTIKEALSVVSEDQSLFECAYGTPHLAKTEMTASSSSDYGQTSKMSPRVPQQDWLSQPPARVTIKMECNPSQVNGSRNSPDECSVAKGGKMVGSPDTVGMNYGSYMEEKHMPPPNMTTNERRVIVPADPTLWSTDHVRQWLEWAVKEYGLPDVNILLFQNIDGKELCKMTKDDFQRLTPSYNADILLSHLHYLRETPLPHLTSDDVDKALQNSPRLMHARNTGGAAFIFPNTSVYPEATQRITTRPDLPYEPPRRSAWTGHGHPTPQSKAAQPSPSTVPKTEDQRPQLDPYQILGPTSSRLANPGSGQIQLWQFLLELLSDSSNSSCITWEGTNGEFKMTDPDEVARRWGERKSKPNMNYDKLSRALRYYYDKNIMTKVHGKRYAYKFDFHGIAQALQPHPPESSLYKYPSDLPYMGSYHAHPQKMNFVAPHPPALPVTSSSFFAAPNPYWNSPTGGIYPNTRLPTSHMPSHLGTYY
How it was run: as §1

[5] = biological target: ELF1 (Homo sapiens, UniProt P32519 1-619); conditions: protein: recombinant; tags: N-terminal GST; dsDNA, one strand shown
How it was run: as §1

[6] = biological target: T5, EHF (Homo sapiens, UniProt Q9NZC4 1-300); conditions: protein: recombinant; tags: N-terminal GST; dsDNA, one strand shown
T5 sequence: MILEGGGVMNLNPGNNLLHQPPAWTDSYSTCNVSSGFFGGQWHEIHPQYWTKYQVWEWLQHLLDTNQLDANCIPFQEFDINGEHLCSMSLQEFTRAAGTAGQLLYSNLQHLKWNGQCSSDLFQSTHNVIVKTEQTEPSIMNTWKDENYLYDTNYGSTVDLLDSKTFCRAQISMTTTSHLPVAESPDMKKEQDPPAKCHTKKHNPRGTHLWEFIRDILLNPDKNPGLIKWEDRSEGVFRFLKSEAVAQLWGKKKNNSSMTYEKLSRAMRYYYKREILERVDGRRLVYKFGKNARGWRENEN
How it was run: as §1

[7] = biological target: SPI1 (Homo sapiens, UniProt P17947 1-270); conditions: protein: recombinant; tags: N-terminal GST; dsDNA, one strand shown
How it was run: as §1

[8] = biological target: SPIB (Homo sapiens, UniProt Q01892 1-262); conditions: protein: recombinant; tags: N-terminal GST; dsDNA, one strand shown
How it was run: as §1

[9] = biological target: T6, ELK3 (Homo sapiens, UniProt P41970 1-407); conditions: protein: recombinant; tags: N-terminal GST; dsDNA, one strand shown
T6 sequence: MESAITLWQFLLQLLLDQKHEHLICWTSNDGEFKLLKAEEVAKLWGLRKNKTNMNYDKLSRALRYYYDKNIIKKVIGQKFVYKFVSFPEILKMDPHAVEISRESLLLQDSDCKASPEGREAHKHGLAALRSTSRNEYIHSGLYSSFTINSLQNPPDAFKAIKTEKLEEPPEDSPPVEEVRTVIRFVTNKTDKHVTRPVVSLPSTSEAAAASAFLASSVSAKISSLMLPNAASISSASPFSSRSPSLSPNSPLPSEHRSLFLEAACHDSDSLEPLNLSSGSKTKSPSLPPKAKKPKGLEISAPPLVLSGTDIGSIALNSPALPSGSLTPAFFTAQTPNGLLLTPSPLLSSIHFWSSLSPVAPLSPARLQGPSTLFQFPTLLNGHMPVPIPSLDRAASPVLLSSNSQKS
How it was run: as §1

[10] = biological target: T7, FEV (Homo sapiens, UniProt Q99581 1-238); conditions: protein: recombinant; tags: N-terminal GST; dsDNA, one strand shown
T7 sequence: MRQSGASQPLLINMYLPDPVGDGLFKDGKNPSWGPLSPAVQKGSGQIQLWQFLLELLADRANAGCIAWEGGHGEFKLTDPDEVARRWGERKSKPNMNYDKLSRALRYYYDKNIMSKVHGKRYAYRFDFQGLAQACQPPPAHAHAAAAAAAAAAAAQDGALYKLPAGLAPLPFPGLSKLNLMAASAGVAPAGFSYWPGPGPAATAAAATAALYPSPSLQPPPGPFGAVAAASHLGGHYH
How it was run: as §1

[11] = biological target: ETV5 (Homo sapiens, UniProt P41161 1-510); conditions: protein: recombinant; tags: N-terminal GST; dsDNA, one strand shown
How it was run: as §1

[12] = biological target: HSF1 (Homo sapiens, UniProt Q00613 1-529); conditions: protein: recombinant; tags: N-terminal GST; chain copies: 3; dsDNA, one strand shown
How it was run: as §1

[13] = biological target: T8, SPIC (Homo sapiens, UniProt Q8N5J4 1-248); conditions: protein: recombinant; tags: N-terminal GST; dsDNA, one strand shown
T8 sequence: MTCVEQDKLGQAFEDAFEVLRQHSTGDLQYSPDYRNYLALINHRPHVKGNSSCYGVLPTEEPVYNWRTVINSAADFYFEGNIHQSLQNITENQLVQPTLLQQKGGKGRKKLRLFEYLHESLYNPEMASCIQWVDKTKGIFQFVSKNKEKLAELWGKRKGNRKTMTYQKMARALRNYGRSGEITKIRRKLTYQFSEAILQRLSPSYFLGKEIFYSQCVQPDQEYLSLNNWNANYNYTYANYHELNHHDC
How it was run: as §1

[14] = biological target: ELF4 (Homo sapiens, UniProt Q99607 1-663); conditions: protein: recombinant; tags: N-terminal GST; dsDNA, one strand shown
How it was run: as §1

[15] = biological target: T9, ELK4 (Homo sapiens, UniProt P28324-2 1-405); conditions: protein: recombinant; tags: N-terminal GST; dsDNA, one strand shown
T9 sequence: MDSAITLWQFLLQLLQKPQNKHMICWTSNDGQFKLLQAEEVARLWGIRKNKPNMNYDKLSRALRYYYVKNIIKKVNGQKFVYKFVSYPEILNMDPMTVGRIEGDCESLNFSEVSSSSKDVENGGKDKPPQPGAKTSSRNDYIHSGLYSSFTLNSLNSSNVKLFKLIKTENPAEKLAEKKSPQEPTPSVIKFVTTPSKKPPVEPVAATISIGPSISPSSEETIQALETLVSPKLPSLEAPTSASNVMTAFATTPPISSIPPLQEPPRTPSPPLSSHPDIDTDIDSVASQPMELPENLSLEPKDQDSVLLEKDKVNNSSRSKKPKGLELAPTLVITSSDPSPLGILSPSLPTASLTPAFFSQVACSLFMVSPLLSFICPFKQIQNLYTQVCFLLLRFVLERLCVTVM
How it was run: as §1

[16] = biological target: T10, ETV2 (Homo sapiens, UniProt O00321 1-342); conditions: protein: recombinant; tags: N-terminal GST; dsDNA, one strand shown
T10 sequence: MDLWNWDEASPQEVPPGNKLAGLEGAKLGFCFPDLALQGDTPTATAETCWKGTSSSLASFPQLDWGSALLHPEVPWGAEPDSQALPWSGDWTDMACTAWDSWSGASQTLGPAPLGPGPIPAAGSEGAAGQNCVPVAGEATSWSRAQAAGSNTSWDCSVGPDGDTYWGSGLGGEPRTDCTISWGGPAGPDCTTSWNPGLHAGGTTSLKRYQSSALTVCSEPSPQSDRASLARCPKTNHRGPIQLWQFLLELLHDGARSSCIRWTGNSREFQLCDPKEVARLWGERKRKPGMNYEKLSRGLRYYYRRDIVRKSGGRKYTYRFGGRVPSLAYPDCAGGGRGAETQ
How it was run: as §1

[17] = biological target: T11, ELF3 (Homo sapiens, UniProt P78545 1-371); conditions: protein: recombinant; tags: N-terminal GST; dsDNA, one strand shown
T11 sequence: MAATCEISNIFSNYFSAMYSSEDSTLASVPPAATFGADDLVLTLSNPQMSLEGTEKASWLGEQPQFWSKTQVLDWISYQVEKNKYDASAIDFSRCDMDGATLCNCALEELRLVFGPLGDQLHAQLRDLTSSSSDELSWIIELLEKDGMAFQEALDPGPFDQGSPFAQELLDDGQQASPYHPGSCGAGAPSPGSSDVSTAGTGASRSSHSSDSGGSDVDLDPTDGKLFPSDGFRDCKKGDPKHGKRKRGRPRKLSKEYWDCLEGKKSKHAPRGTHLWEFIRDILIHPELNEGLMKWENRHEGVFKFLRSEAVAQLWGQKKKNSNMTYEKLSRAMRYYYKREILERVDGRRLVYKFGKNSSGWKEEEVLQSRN
How it was run: as §1

[18] = biological target: CRX (Homo sapiens, UniProt O43186 1-299); conditions: protein: recombinant; tags: N-terminal GST; dsDNA, one strand shown
How it was run: as §1

[19] = biological target: ETV1 (Homo sapiens, UniProt P50549 1-477); conditions: protein: recombinant; tags: N-terminal GST; dsDNA, one strand shown
How it was run: as §1

Sequence of ELF1 (P32519 whole entry): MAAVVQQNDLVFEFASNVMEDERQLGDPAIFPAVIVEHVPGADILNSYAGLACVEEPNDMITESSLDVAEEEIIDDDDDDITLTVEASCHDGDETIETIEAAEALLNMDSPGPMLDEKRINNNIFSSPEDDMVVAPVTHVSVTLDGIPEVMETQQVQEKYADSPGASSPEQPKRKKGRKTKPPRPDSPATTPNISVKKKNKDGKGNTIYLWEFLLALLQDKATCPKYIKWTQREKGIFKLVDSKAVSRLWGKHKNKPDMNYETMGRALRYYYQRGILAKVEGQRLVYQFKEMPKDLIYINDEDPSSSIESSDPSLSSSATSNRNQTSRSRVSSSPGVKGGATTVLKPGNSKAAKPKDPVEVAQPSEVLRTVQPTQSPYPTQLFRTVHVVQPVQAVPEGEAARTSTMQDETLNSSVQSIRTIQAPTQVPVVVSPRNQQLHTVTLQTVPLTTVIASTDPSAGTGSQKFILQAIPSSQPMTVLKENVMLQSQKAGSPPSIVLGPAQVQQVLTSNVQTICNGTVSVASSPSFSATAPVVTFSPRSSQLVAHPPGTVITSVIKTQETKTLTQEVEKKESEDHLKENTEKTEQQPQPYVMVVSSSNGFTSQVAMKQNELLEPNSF
Sequence of ETV5 (P41161 whole entry): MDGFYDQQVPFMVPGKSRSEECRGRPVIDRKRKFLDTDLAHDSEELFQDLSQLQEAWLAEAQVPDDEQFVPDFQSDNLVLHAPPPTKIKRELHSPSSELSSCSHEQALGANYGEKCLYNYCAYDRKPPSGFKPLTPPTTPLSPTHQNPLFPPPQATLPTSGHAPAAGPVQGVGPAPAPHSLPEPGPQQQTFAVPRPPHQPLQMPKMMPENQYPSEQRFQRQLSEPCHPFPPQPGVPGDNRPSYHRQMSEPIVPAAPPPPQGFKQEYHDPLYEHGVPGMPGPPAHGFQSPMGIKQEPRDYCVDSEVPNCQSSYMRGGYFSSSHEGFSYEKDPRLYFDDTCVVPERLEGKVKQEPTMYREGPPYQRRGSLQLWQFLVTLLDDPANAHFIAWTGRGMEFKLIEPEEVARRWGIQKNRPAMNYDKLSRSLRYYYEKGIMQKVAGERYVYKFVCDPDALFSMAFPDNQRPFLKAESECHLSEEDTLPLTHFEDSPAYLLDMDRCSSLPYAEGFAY
Sequence of HSF1 (Q00613 whole entry): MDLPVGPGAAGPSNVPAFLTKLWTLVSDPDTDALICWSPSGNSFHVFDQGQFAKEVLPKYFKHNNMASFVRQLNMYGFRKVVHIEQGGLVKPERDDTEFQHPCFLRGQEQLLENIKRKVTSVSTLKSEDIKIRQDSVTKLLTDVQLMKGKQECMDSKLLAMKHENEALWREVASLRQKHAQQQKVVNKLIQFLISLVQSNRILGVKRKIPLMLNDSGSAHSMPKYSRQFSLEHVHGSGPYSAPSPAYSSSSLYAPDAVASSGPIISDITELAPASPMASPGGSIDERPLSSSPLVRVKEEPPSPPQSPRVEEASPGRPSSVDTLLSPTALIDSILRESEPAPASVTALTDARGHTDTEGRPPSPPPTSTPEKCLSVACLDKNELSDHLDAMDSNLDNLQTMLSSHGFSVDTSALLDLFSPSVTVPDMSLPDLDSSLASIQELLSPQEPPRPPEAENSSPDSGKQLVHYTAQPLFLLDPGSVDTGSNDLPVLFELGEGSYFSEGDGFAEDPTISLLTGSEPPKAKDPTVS
Sequence of ETV1 (P50549 whole entry): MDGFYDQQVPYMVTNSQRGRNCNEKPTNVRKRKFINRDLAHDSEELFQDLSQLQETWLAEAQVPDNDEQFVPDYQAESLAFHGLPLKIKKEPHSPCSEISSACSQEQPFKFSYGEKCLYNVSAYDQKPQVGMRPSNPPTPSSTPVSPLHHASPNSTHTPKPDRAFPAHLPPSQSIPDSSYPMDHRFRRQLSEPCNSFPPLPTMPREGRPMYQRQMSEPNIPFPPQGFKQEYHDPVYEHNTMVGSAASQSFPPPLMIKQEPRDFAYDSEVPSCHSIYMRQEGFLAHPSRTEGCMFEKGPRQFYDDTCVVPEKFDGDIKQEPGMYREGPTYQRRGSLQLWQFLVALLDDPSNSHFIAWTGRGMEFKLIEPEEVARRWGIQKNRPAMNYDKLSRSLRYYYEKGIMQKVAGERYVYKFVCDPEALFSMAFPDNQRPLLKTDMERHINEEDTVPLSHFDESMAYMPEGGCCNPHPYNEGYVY
Sequence of ELF4 (Q99607 whole entry): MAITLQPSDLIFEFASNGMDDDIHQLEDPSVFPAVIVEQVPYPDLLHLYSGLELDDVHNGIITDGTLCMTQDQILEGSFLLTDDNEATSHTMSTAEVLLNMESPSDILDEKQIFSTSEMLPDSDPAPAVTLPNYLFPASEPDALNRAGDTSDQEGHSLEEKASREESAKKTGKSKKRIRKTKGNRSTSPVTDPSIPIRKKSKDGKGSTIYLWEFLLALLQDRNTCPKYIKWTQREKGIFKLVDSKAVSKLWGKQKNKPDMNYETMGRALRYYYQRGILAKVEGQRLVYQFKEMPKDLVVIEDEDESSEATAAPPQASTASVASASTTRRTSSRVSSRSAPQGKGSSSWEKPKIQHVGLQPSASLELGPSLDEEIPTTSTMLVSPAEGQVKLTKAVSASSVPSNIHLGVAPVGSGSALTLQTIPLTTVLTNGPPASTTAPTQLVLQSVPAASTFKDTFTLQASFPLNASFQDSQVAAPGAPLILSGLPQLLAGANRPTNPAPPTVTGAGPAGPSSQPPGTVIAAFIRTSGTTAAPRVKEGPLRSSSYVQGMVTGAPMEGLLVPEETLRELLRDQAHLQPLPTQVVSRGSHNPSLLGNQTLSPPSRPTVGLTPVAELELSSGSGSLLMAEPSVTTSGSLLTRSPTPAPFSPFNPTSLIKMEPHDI
Sequence of CRX (O43186 whole entry): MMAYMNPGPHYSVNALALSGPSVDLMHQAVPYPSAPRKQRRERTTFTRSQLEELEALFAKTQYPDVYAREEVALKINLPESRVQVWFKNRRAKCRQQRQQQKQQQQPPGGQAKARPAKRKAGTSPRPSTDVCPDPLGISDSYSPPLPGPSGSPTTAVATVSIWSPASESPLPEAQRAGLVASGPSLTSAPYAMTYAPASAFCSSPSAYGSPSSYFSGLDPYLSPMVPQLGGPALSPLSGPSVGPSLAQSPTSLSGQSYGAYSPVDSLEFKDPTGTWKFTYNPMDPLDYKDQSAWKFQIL
Sequence of SPIB (Q01892 whole entry): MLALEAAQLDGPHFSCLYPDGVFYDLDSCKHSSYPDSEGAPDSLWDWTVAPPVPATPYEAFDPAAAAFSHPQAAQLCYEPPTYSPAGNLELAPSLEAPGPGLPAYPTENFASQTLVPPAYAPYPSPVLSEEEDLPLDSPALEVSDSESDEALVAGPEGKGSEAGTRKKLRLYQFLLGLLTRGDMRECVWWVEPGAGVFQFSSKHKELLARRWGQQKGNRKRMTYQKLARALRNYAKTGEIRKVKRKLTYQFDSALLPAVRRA

## CTACCT
[1]
  binding signal: 1.37 fold enrichment (6-mer frequency, TF over GST control)
[2]
  binding signal: 1.46 fold enrichment (6-mer frequency, TF over GST control)
[3]
  binding signal: 1.35 fold enrichment (6-mer frequency, TF over GST control)
[4]
  binding signal: 1.43 fold enrichment (6-mer frequency, TF over GST control)
[5]
  binding signal: 1.35 fold enrichment (6-mer frequency, TF over GST control)
[6]
  binding signal: 1.46 fold enrichment (6-mer frequency, TF over GST control)
[7]
  binding signal: 1.45 fold enrichment (6-mer frequency, TF over GST control)
[8]
  binding signal: 1.4 fold enrichment (6-mer frequency, TF over GST control)
[9]
  binding signal: 1.44 fold enrichment (6-mer frequency, TF over GST control)
[10]
  binding signal: 1.3 fold enrichment (6-mer frequency, TF over GST control)
[11]
  binding signal: 1.36 fold enrichment (6-mer frequency, TF over GST control)
[12]
  binding signal: 1.15 fold enrichment (6-mer frequency, TF over GST control)
[13]
  binding signal: 1.38 fold enrichment (6-mer frequency, TF over GST control)
[14]
  binding signal: 1.46 fold enrichment (6-mer frequency, TF over GST control)
[15]
  binding signal: 1.36 fold enrichment (6-mer frequency, TF over GST control)
[16]
  binding signal: 1.54 fold enrichment (6-mer frequency, TF over GST control)
[17]
  binding signal: 1.18 fold enrichment (6-mer frequency, TF over GST control)
[18]
  binding signal: 1.23 fold enrichment (6-mer frequency, TF over GST control)
[19]
  binding signal: 1.54 fold enrichment (6-mer frequency, TF over GST control)
